Experimental data: PubChem BioAssay AID624037 (The Scripps Research Institute Molecular Screening Center, 2012)
In all, about 360,000 compounds went through this assay and about 700 (0.19%) were called active. This is one part of a sample in which actives are shown more often than they occur.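 Rule for the calls: active = activation above the run's mean over test compounds plus 3 SD (cut at about 23% in these data); inactive = the rest.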

biological target: Muscarinic acetylcholine receptor M5 (Homo sapiens) (UniProt P08912); assay: CHRM5 activators raising intracellular calcium – CHO-K1 cells, Fluo-8 calcium fluorescence, primary screen (AID 624037); conditions: CHO-K1 hM5 cells, at 3 µM, stronger effect = higher value, 0% DMSO wells, 100% maximal acetylcholine response;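 note: signal is peak over basal fluorescence ratio across the kinetic read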
Sequence (P08912 whole entry, looked up): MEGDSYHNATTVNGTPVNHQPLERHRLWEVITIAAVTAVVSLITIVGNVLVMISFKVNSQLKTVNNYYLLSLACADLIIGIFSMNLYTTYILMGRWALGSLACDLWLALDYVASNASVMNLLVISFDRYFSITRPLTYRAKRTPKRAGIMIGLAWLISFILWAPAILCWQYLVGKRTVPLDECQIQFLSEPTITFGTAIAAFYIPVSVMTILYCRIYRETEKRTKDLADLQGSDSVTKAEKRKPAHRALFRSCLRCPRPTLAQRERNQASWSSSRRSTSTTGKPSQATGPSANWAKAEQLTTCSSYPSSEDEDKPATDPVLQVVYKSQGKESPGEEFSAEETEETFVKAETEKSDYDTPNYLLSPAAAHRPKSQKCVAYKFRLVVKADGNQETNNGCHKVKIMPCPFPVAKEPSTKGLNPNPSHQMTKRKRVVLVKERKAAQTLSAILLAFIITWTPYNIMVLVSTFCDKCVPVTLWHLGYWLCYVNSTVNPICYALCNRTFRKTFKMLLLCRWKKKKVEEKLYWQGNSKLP

activation, active:
CCOC(=O)N1CCN(C(=O)C[C@@H]2C[C@@]3(C(=O)OC)CCCCC=C3N(CCC3=CCCCC3)C2=O)CC1 24%
Cc1cccc2c1N(CCOc1ccccc1)C(=O)C2=O 30.5%
Cc1cc2nc3c(=O)n(Cc4ccccc4)c(=O)[nH]c3nc2cc1N 86.1%
CN(C)c1ccc(/C=C2\NC(=S)N(Cc3ccccc3)C2=O)cc1 41.4%
COc1ccc(C(=O)/C=C/Nc2ccccn2)cc1 78%
Cc1nn(C)cc1N1C(=O)c2cccc3c(N)ccc(c23)C1=O 91.9%
COc1cccc(CNc2nc(NCc3cccs3)nc3ccsc23)c1 27.2%
Cc1nc(C(=O)NCc2ccccc2)sc1C1(C)CC(c2cccnc2)=NO1 (stereo unspecified) 25.4%
CCC(C(=O)Nc1ccc(C(C)C)cc1)c1ccccc1 (stereo unspecified) 35.8%
O=C(Cc1ccc(Cl)cc1)NC(=S)Nc1ccccc1O 75.2%
Cc1ccccc1NC(=S)NC(=O)Cc1ccc(Cl)cc1 25.7%
CN1C(=O)c2cccc3c(N)ccc(c23)C1=O 45.7%
CC1=CC2=NC(=O)/C(=C/c3coc4ccccc4c3=O)C(=N)N2O1 38.9%

activation, inactive:
O=C(NCCSc1ncc(-c2ccccc2)[nH]1)c1ccco1 -1.14%
O=C(CN(C(=O)CCC(=O)Nc1nccs1)c1ccc(F)cc1)NCc1ccc2c(c1)OCO2 -1.79%
CSCCC(NC(=O)COc1ccccc1)C(=O)N(C)CC(=O)Nc1ccc(C)cc1 (stereo unspecified) 0.98%
CCOC(=O)CNc1nc2ccccc2n2c(C)nnc12 1.28%
CC(C)[C@H](NC(=O)Nc1ccc(S(N)(=O)=O)cc1)C(=O)O -2.17%
COc1ccc(OCCCn2cccc2/C=C2/C(=N)N3OC(C)=CC3=NC2=O)cc1 0.09%
Cc1cccc(N=C2NC(=O)CS2)c1C 2.4%
CN(c1ccccn1)c1ncnc2[nH]ncc12 -0.14%
O=C(CCS(=O)(=O)c1cccc2nonc12)NCCc1ccccc1Cl -0.36%
CC(=O)Nc1ccc(S(=O)(=O)N(C)c2ccc(OCC(=O)OCC(=O)N3CCCCC3)cc2)cc1 0.4%
COc1ccc(-c2onc(C)c2-c2ccc3c(c2)OCCO3)c(O)c1 12.5%
CCCCC(=O)N1CC2(C)CN(C(=O)CCCC)CC(C)(C1)C2=O 1.44%
COC(=O)[C@]12CCCCC=C1N(CCC1=CCCCC1)C(=O)[C@H](CC(=O)N1CCSCC1)C2 0.77%
CC1CCN(S(=O)(=O)c2ccc3ncn(CC(=O)N(C)C4CCCCC4)c(=O)c3c2)CC1 -0.64%
O=c1[nH]oc(O)c1-c1ncc(C(F)(F)F)cc1Cl -1.47%
Cc1ccc(C)c(NC(=O)c2ccc(OC(=O)c3ccco3)cc2)c1 -2.18%
Cc1nc(-c2ccc(Cl)cc2)sc1C1(C)CC(c2ccccc2F)=NO1 (stereo unspecified) -0.32%
CCCCC[C@H]1CN(C2CCCCC2)C(=O)[C@@H]1CC(=O)NCc1ccc(OC)cc1 -4.19%
COc1ccccc1C(=O)Oc1ccc(N2C(=O)CCC2=O)cc1 -1.29%
O=C1/C(=C/c2ccc3c(c2)OCO3)Oc2cc(OCC(=O)N3CC(O)C[C@H]3C(=O)O)ccc21 (stereo partly specified) 0.73%
COc1ccc(CCN2C(=O)c3[nH]nc(-c4ccccc4O)c3C2c2ccc(C)cc2)cc1OC (stereo unspecified) -2.41%
O=C(Cn1nc(Cc2cccnc2)c2ccccc2c1=O)NCC1COc2ccccc2O1 (stereo unspecified) 1.51%
CCN(CC)CCCNC(=O)c1ccc2c(=O)n(Cc3ccc4c(c3)OCO4)c(=S)[nH]c2c1 -16.7%
CCC(CC)NC(=O)CSc1nnc(-c2c[nH]c3ccccc23)o1 -0.74%
O=C(COc1ccc([N+](=O)[O-])cc1Cl)Nn1cnnc1 -0.29%
O=C(Cc1c(Cl)cccc1Cl)NC1CC1 -4.03%
COc1ccc(C)cc1NC(=O)CSc1nnc(CC(=O)Nc2ccccc2F)n1C -1.92%
COc1ccc(NC(=O)CCS(=O)(=O)c2cc3c(cc2Cl)NC(=O)CO3)cc1OC -3.81%
Nc1ccc2nc3c(=O)[nH]c(=S)[nH]c3nc2c1 13.3%
Cc1occc(=O)c1OCc1c(Cl)cccc1Cl -4.28%
CCOc1ccc(NC(=O)N(CC(C)C)CC(C)C)cc1 -3.79%
O=C(Cn1cnc2c(OCc3ccccc3)ncnc21)NCc1nc2ccccc2[nH]1 -0.16%
COc1ccc(S(=O)(=O)N2CCC(C(=O)NCCC(=O)Nc3ccccc3OC)CC2)cc1 -1.33%
Cc1ccc(CNC(=O)C(=O)c2cn(CC(=O)N3CCOCC3)c3ccccc23)cc1 -1.51%
NS(=O)(=O)c1cccc(NC(=O)CC23CC4CC(CC(Br)(C4)C2)C3)c1 -1.18%
O=C(NCC12CC3CC(C1)CC(CNC(=O)N1CCCC1)(C3)C2)N1CCCC1 2.96%
Cc1nc(C)c2c(c1C(F)(F)F)-c1ccccc1C2(F)F -0.42%
CCOC(=O)[C@]12CCCC=C1N(CCC1=CCCCC1)C(=O)[C@H](CC(=O)N1CCCCC1)C2 2.91%
Cc1ccsc1C(=O)NNC(=O)COc1ccc(Br)cc1 2.78%
Cc1cc(OCC(=O)N(C)c2c(N)n(Cc3ccccc3)c(=O)[nH]c2=O)c(C(C)C)cc1Cl -1.72%
Nc1nc2c(ncn2[C@@H]2O[C@H](CNCc3ccc(OCCCN4CCOCC4)cc3)[C@@H](O)[C@H]2O)c(=O)[nH]1 0.62%
CN(C)/C=C/C(=O)c1cnc2sccn2c1=O -2.29%
COc1ccccc1/C=C/CN1CCC(CO)(Cc2ccccc2)CC1 0.17%
COc1cc(N2C(=O)CC3(CCCC3)CC2=O)cc(OC)c1OC 1.4%
O=c1[nH]cnc(O)c1C(c1ccc(F)cc1)c1c(O)nc[nH]c1=O 0.85%
CCCCN(C)CCNC(=O)CSCc1ccc(C)cc1 -6.02%
CC1(C)OC(=O)C2=C(CC(c3ccccc3)OC2CCc2ccccc2)O1 (stereo unspecified) -0.45%
CN(Cc1ccccc1)C(=O)COC(=O)/C=C/c1ccc2c(c1)OCO2 0.5%
COC(=O)c1ccc(OC(=O)c2nn(C)cc2Cl)c(OC)c1 -3.16%
O=C(NC(=S)Nc1ccc(Cl)cc1Cl)C1CC1 -3.08%
Cc1ccccc1N/C(SCc1ccc(Cl)cc1)=C(/C#N)C(N)=O -7.05%
COc1cc(=O)[nH]c(=O)n1C(=O)Cc1ccccc1 -1.68%
CCOc1ccc(NC(=O)CN(C)C(=O)COc2cccc(CC)c2)cc1OCC -0.57%
COc1ccc(CN(C)C(=S)Nc2ccc(Cl)cc2Cl)cc1 -4.4%
COc1cc(NC(=S)NCCSc2ccc(C)cc2)cc(OC)c1 0.65%
CCC(=O)c1ccc(OCC(=O)N(CC)CC2COc3ccccc3O2)cc1 (stereo unspecified) -1.18%
O=C(NCc1cccc(Cl)c1)C1=CC=CN2CCS(=O)(=O)N=C12 -4.02%
O=C1c2ccccc2C(=O)N1CCOc1ccc(F)cc1 11.9%
O=c1ccc(S(=O)(=O)N2CCCC2)cn1Cc1nc(-c2ccccc2)no1 -5.43%
C=CCC(NC(=O)Cc1ccccc1)C(=O)NCCC (stereo unspecified) 1.37%
CCNC(=O)C1(C)CCCN(Cc2noc(-c3ccccc3OC)n2)C1 (stereo unspecified) 1.13%
Cc1c(NC(=O)COC(=O)/C=C/c2cccc(F)c2)c(=O)n(-c2ccccc2)n1C 0.67%
CCc1ccc(NC(=O)Cn2nnc(C(=O)NCc3ccc4c(c3)OCO4)c2N)cc1 -3.78%
CCOCCCNC(=O)c1ccc(CS(=O)(=O)c2cccc(C(F)(F)F)c2)o1 -2.51%
CCCn1nc2cc(C(=O)NCc3ccccc3)ccc2c1OCC -0.79%
Cn1cc(CNC(=O)c2ccc(OC3CCN(Cc4ccccn4)CC3)cc2)cn1 -4.97%
COCCN(C(=O)CCC(=O)Nc1ccccn1)C(C(=O)NCCC(C)C)c1ccc(OC)cc1 (stereo unspecified) -1.86%
CCOC(=O)c1sc(NC(=O)CSc2nc(C)cc(C(F)(F)F)n2)c(C#N)c1C -3.97%
CN(C)c1cc(N)c2ccccc2n1 (tested in a mixture with another compound) -6.58%
Cc1cc(C)cc(NC(=O)N(C)Cc2ccccc2)c1 -2.57%
Cc1ccc2c(c1)C(O)(CC(=O)c1cccc(-n3cccc3)c1)C(=O)N2 (stereo unspecified) 3.01%
Cc1ccc(NC(=O)C(C)c2cccc(C(=O)c3ccccc3)c2)cc1 (stereo unspecified) 5.38%
C/C(=C/C(=O)N1CCN(C)CC1)C(=O)O -1.65%
CCn1c(CNc2ccc(OC)cc2)nnc1SCC(=O)c1ccc(OC)cc1 -9.07%
COc1ccc(C(=O)NC(Cc2ccc(OC(=O)c3ccc(OC)cc3)cc2)C(=O)O)cc1 (stereo unspecified) 0.61%
O=C(Cn1cc(C(=O)C2CC2)c2ccccc21)Nc1ccccc1Cl 1.64%
Cc1ccc(C)c(NS(=O)(=O)c2ccc(OCC(=O)NCc3cccnc3)cc2)c1 -1.65%
O=C(Nc1cccc(Cl)c1)c1cc(S(=O)(=O)N2CCCCC2)c[nH]1 4.63%
